Compounds without any hit were thinned out: in the full panel of roughly 83,000, 20% have a hit.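 Note: values are percent growth. 100 is the growth of untreated cells, values between 100 and 0 indicate rising inhibition; between -100 and 0 indicates cell death.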 Unmarked numbers belong to inactive results. Calls of active or inactive are those of the source.

This assay has as its system CCRF-CEM leukemia. As to the kind of experiment: NCI-60 one-dose screen, 48 h (100 = growth as untreated, 0 = no growth, -100 = all killed). Particulars: 10 µM unless noted. How it is done: Growth inhibition of the CCRF-CEM human tumor cell line is measured as a screen for anti-cancer activity. Cells are grown in 96 well plates and exposed to the test compound for 48 hours. Compounds are tested at a single concentration, which is 10^-5 M for most compounds. The reported endpoint is percent growth (GI% or GIPRCNT), where numbers from 0 - 100% represent growth inhibition, and numbers from -100% - 0 represent cell death. For example, a value of 40 represents 60% growth inhibition. A value of 0 means no net growth occurred over the course of the experiment. A value of -40 indicates 40% of cells at the beginning of the experiment died by the end of the experiment. A value of -100 means all cells are dead at the end of the experiment.
NCI-60 Human Tumor Cell Lines Screen was performed using the standard one-dose NCI protocol, which is described in more detail at https://dtp.cancer.gov/discovery_development/nci-60/default.htm.
Compounds with GIPRCNT values below 10 were considered active. Activity score was based on GIPRCNT using the following formula: […]
Score is 0 for GIPRCNT values of 100 or above, 50 for GIPRCNT values of 0, and 100 for GIPRCNT values of -100.
In the case of `NC(CCl)=NCC12CC3CC(CC(C3)C1)C2`, the growth is -15.8% (active). For `COc1ccc(C(=O)/C(=N/Nc2ccccc2)c2ccc(OC)cc2)cc1`, the growth is 94.1%. As to `CC(C)c1ccc(C(=O)OCCCl)cc1`, the growth is 107%. The same measure for `COc1cc(OC)c(NC(=O)C(Sc2nc(C)cc(C)c2C#N)c2ccccc2)cc1Cl` (stereo not given): 99.4%; for `NC(=S)N/N=C/c1ccc(OC(=O)COc2ccccc2)cn1`: 18.9%. The figure for `N=C(N)c1nn(C2OC(CO)C(O)C2O)c2nc[nH]c(=O)c12` (stereo not given) is -0.754% (active).

For `C[C@H](CCC[C@H](C)OS(=O)(=O)c1ccccc1)OS(=O)(=O)c1ccccc1`, the growth is 120%. The figure for `NC(=S)c1c(N)n(C2OC(CO)C(O)C2O)c2ncnc(N)c12` (stereo not given) is -48.9% (active); for `CS(=O)(=O)c1ccc(/C=C\C(=O)O)cc1` it is 101%; for `NNC(=O)CCCCl` it is 112%.

Take `C=C(OC(C)=O)c1ccccc1`: the growth is 83.5%.

For the compound `CCC(C)c1c(N)n(S(=O)(=O)c2ccc(C)cc2)oc1=O` (stereo not given), the growth was 112%. Regarding `CCCCCCCCCCC(=O)CCCCCCCCCC`, the growth was 90%. Consider `O=C(O)C1CSC(c2ccccc2)N1` (stereo not given), for which the growth was 121%. The figure for `CC(=O)Nc1ccc(/C=C2\SC(=S)N(/C=C(\C(C)=O)C(N)=O)C2=O)cc1` is 91.1%. In the case of `CCNCC(C)(C)O`, the growth was 106%. Turning to `CCCCCC/C=C\CCCCCCCCCc1cc(O)cc(OC)c1O`, the growth was -0.181% (active). On to `Cc1nc(C)c(C(=O)O)cc1C(=O)O`, for which the growth is 103%. As to `CSCCC(NC(=O)C(Cl)Cl)C(=O)O` (stereo not given), the growth was 97.7%. For the compound `CC(=O)Oc1c(Cl)cccc1-c1ccccc1`, the growth was 101%. As for `O=C(O)C1CCCN1C(=O)OCc1ccccc1` (stereo not given), the growth is 112%. As to `Nc1ncc([N+](=O)[O-])cn1`, the growth is 98.4%. For the compound `CCOc1ccncc1[N+](=O)[O-]`, the growth is 109%. As for `O=C(c1ccc(Cl)cc1)N1CCCCC1`, the growth is 93.3%. The figure for `CC(=O)NNC(=S)/N=C\C(C(=O)c1ccccc1)=C(/O)c1ccccc1` is 102%; for `CCOC(=O)c1cc(C)[nH]c(=O)c1C#N` it is 81.9%; for `CCCOCc1cn[nH]n1` it is 109%. In the case of `CC(C)C(C)(C)C(=O)C(C)(C)C(C)(C)C`, the growth was 107%. On to `COC(=O)c1cccc([N+](=O)[O-])c1`, for which the growth was 104%. With `CCOc1ccc2c(c1)c(C)cc(C)[n+]2CC`, the growth was 71.2%. The same measure for `C=CC(=O)OC1CCC(C(C)(C)CC)CC1` (stereo not given): 106%; for `CC1CC2C3CCC4=CC(=O)CCC4(C)C3CCC2(C)C1(O)C(=O)CO` (stereo not given): 90.6%. The same measure for `O=C(NC(=S)N1CC=CCC1)c1ccccc1`: 121%; for `O=S(Cc1ccccc1)/C(=C/NC(=S)Nc1ccccc1)c1ccccc1` (stereo not given): 102%. Regarding `CCOC(=O)C(COS(C)(=O)=O)(COS(C)(=O)=O)C(=O)OCC`, the growth was 105%. In the case of `CC(O)C(F)(F)C(F)(F)C(F)(F)F` (stereo not given), the growth was 108%. The figure for `NNc1ncccn1` is 109%. The figure for `CN1CCN(C(=S)S)CC1` is 89%; for `NC(=O)c1cc2c3ccccc3ccn2c1-c1ccccc1` it is 2.84% (active). As to `CC(=O)NC(CCC(=O)c1ccccc1)C(=O)O` (stereo not given), the growth was 103%.

These data come from PubChem BioAssay (NCI).
